Experimental findings from PubChem BioAssay (NCATS) are described below.

Molecules are shown by their SMILES. Records with an inconclusive call do not appear. Active and inactive are the calls of the source. Calls come from the whole dose curve; as a rule, active = well fitted cell-killing curve with a large enough effect; inconclusive = small, poorly fitted or top-dose-only effect, or effect the other way; inactive = no such curve, though single readings can be large or run the other way.
Potency is the fitted concentration of half-maximal effect.

The nature of one test: Quantitative High-Throughput drug screen in 47 multiple myeloma cell lines against the NCATS MIPE library collection: KMS34_JCRB cell viability assay (AID 1918985).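 For viability, percent of control: 100% = DMSO-only wells and 0% = media-only wells.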 Note: nearly all actives have a fitted effect of over 40% in size. Particulars: KMS34 myeloma viability, CellTiter-Glo ATP luminescence, 48 h; series mostly up to 45.8 µM; viability, percent of control: at the top concentration. The method in brief:
(§1)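 ATP-based luminescence (CellTiter-Glo, 5 min RT incubation) quantified surviving cells following two days' treatment with MIPE 4.0 agents at 37 °C, 5% CO2.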
(In general: Cellular ATP, detected with luciferase, serves as a proxy for viable cell number.)
Take `O=C(NCCS(=O)(=O)c1ccc(C(F)(F)F)cn1)c1ccc(Cl)cc1`: the “viability, percent of control” value is 91.9% (inactive).

Turning to `CC[C@@H]1C(=O)N(C)c2cnc(Nc3ccc(C(=O)NC4CCC(N5CCN(CC6CC6)CC5)CC4)cc3OC)nc2N1C(C)C` (some centres not stated), the Potency was 105 nM (active).

As for `CN(C)CC=CC(=O)Nc1cc2c(Nc3ccc(F)c(Cl)c3)ncnc2cc1O[C@H]1CCOC1`, the Potency was 20900 nM (active).

With `CC1(C)O[C@@H]2C[C@@H]3[C@H]4C[C@@H](F)C5=CC(=O)C=C[C@]5(C)[C@@]4(F)[C@@H](O)C[C@]3(C)[C@]2(C(=O)CO)O1`, the “viability, percent of control” value is 65.5% (inactive).

For the molecule `Cc1[nH]c2ccccc2c1CCNCc1ccc(C=CC(=O)NO)cc1`, the Potency is 52.6 nM (active).

In the case of `NC(=O)c1c(OCc2c(F)cc(Br)cc2F)nsc1NC(=O)NCCCCN1CCCC1`, the Potency was 20900 nM (active).

In the case of `Clc1cccc(-n2nnnc2NCc2ccccc2Oc2ccccn2)c1Cl`, the “viability, percent of control” value is 78.4% (inactive).

For the molecule `COc1cc(OC2CCN(C)CC2)ccc1Nc1ncc2c(n1)n(C1CCCC1)c(=O)n2C`, the Potency is 16600 nM (active).

Turning to `O=c1[nH]nc(Sc2ncc([N+](=O)[O-])s2)n1-c1ccc2c(c1)OCCO2`, the Potency is 2090 nM (active).

Turning to `COc1ccc(F)c(F)c1C(=O)c1cnc(NC2CCN(S(C)(=O)=O)CC2)nc1N`, the Potency is 1320 nM (active).

As for `O=C(Cc1ccc(-c2ccc(OCCN3CCOCC3)cc2)cn1)NCc1ccccc1`, the Potency was 14.8 nM (active).

`C[C@@H](Oc1cc(-n2cnc3ccc(CN4CCN(C)CC4)cc32)sc1C(N)=O)c1ccccc1C(F)(F)F`: the Potency was 41.8 nM (active).

For `CC(C)=CCCC(C)=CCCC(C)=CCSc1ccccc1C(=O)O`, the Potency is 1320 nM (active).

As for `COC(=O)Nc1ccc(-c2nc(N3CCOCC3)c3cnn(C4CCN(Cc5cccnc5)CC4)c3n2)cc1`, the Potency was 59 nM (active).

Turning to `COc1cc2c(NC3CCN(C(C)C)CC3)nc(C3CCCCC3)nc2cc1OCCCN1CCCC1`, the Potency was 5260 nM (active).

As for `COCCOc1ccc2c(c1)ncn2-c1ccc2cccc(N3CCC(N)CC3)c2n1`, the Potency was 372 nM (active).

As for `Cn1cncc1[C@@](N)(c1ccc(Cl)cc1)c1ccc2c(c1)c(-c1cccc(Cl)c1)cc(=O)n2C`, the Potency was 833 nM (active).

For `CCc1c2c(nc3ccc(O)cc13)-c1cc3c(c(=O)n1C2)COC(=O)[C@]3(O)CC`, the Potency is 264 nM (active).

On to `O=C(Nc1ncc(-c2cc(C(F)F)nn2-c2c(Cl)cccc2Cl)s1)C1CC1`, for which the Potency was 264 nM (active).

As for `CN1CCN(Cc2ccc(NC(=O)Nc3ccc(Oc4cc(NC(=O)C5CC5)ncn4)cc3)cc2C(F)(F)F)CC1`, the Potency is 332 nM (active).

The next test can be described thus: Quantitative High-Throughput drug screen in 47 multiple myeloma cell lines against the NCATS MIPE library collection: OCIMY7_PLB cell viability assay (AID 1918987). Note: nearly all actives have a fitted effect of over 65% in size. Particulars: OCI-MY7 myeloma viability, CellTiter-Glo ATP, 48 h; series mostly up to 45.8 µM; viability (% of DMSO): at the top concentration. The method in brief:
as §1
Turning to `Cn1c(CNc2ccc(C(=N)N)cc2)nc2cc(C(=O)N(CCC(=O)O)c3ccccn3)ccc21`, the “viability (% of DMSO)” value is 183% [at 23.2 µM] (inactive).

Take `O=C(c1cncc(Br)c1)N1CCC(N2CCCC2)CC1`: the “viability (% of DMSO)” value was 197% (inactive).

As for `CC[C@@H]1C(=O)N(C)c2cnc(Nc3ccc(C(=O)NC4CCC(N5CCN(CC6CC6)CC5)CC4)cc3OC)nc2N1C(C)C` (some centres not stated), the Potency is 833 nM (active).

`CN(C)CC=CC(=O)Nc1cc2c(Nc3ccc(F)c(Cl)c3)ncnc2cc1O[C@H]1CCOC1`: the Potency was 372 nM (active).

With `Cc1[nH]c2ccccc2c1CCNCc1ccc(C=CC(=O)NO)cc1`, the Potency was 74.3 nM (active).

Consider `NC(=O)c1c(OCc2c(F)cc(Br)cc2F)nsc1NC(=O)NCCCCN1CCCC1`, for which the Potency is 8330 nM (active).

Turning to `Nc1ccn([C@@H]2O[C@H](CO)[C@H](O)C2(F)F)c(=O)n1`, the Potency is 1 nM (active).

In the case of `C[C@]1(CO)CN(c2cc(C(=O)Nc3ccc4c(c3)-c3c(c(C(N)=O)nn3-c3ccc(F)cc3)CC4)c(Cl)cn2)C[C@@]1(C)CO`, the Potency was 1870 nM (active).

On to `Cn1cc(-c2ccncc2)c(-c2ccc(OCc3ccc4ccccc4n3)cc2)n1`, for which the Potency is 10500 nM (active).

`Cc1nc2cnc3ccc(C#Cc4cccnc4)cc3c2n1-c1ccc(C(C)(C)C#N)cc1`: the Potency was 105 nM (active).

Take `COc1cc(OC2CCN(C)CC2)ccc1Nc1ncc2c(n1)n(C1CCCC1)c(=O)n2C`: the Potency is 2960 nM (active).

For `COc1cc2c(Nc3ccc(NC(=O)c4ccccc4)cc3)ncnc2cc1OCCCN1CCOCC1`, the Potency is 2640 nM (active).

For `O=c1[nH]nc(Sc2ncc([N+](=O)[O-])s2)n1-c1ccc2c(c1)OCCO2`, the Potency is 935 nM (active).

Take `COc1ccc(F)c(F)c1C(=O)c1cnc(NC2CCN(S(C)(=O)=O)CC2)nc1N`: the Potency is 1660 nM (active).

As to `CC(C)(C)NC(=O)[C@H]1CN(Cc2cccnc2)CCN1C[C@@H](O)C[C@@H](Cc1ccccc1)C(=O)N[C@H]1c2ccccc2C[C@H]1O`, the Potency was 10500 nM (active).

Turning to `O=C(Cc1ccc(-c2ccc(OCCN3CCOCC3)cc2)cn1)NCc1ccccc1`, the Potency is 1 nM (active).

Consider `Cc1cn2c(-c3cn[nH]c3)cnc2c(Nc2ccc(C(=O)N3CCNCC3)cc2F)n1`, for which the Potency was 10500 nM (active).

Take `Cc1cc(Nc2cc(CN3CCOCC3)c3nc(C)c(Cc4ccc(Cl)cc4F)n3n2)n[nH]1`: the Potency was 2640 nM (active).

For the molecule `COC(=O)Nc1ccc(-c2nc(N3CCOCC3)c3cnn(C4CCN(Cc5cccnc5)CC4)c3n2)cc1`, the Potency is 23500 nM (active).

Regarding `COc1cc2c(NC3CCN(C(C)C)CC3)nc(C3CCCCC3)nc2cc1OCCCN1CCCC1`, the Potency is 16600 nM (active).

With `COCCOc1ccc2c(c1)ncn2-c1ccc2cccc(N3CCC(N)CC3)c2n1`, the Potency was 469 nM (active).

Take `Cn1cncc1[C@@](N)(c1ccc(Cl)cc1)c1ccc2c(c1)c(-c1cccc(Cl)c1)cc(=O)n2C`: the Potency was 14.8 nM (active).

As for `CCc1c2c(nc3ccc(O)cc13)-c1cc3c(c(=O)n1C2)COC(=O)[C@]3(O)CC`, the Potency was 1 nM (active).

With `O=C(Nc1ncc(-c2cc(C(F)F)nn2-c2c(Cl)cccc2Cl)s1)C1CC1`, the Potency is 166 nM (active).

For the molecule `O=C(O)C1(Cc2cccc(Nc3nccs3)n2)CCC(Oc2cccc(Cl)c2F)CC1` (configuration not stated), the Potency is 296 nM (active).

On to `CN1CCN(Cc2ccc(NC(=O)Nc3ccc(Oc4cc(NC(=O)C5CC5)ncn4)cc3)cc2C(F)(F)F)CC1`, for which the Potency is 526 nM (active).

On to `c1ccc2c(CCNc3ccc(Nc4ccncc4)cc3)c[nH]c2c1`, for which the Potency is 8330 nM (active).
